Results on 33 compounds are retold here after PubChem BioAssay (NCATS).

Inconclusive results are not listed. Entries that show only a call come without a potency. The source made the active and inactive calls. Calls come from the whole dose curve; as a rule, active = well fitted inhibition curve with a large enough effect; inconclusive = small, poorly fitted or top-dose-only effect; inactive = flat fitted curve, though single readings scatter.
Potency is the fitted concentration of half-maximal effect.

In this experiment the test system is MKL-2. In words: qHTS assay to identify novel small-molecules to repurpose for Merkel cell carcinoma treatment (AID 1296009). Note: nearly all actives have a fitted effect of over 60% in size. The settings on record: MCC and control cell lines, CellTiter-Glo viability, 72 h; series mostly up to 46 µM. Put shortly: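 Cell viability, measured as CellTiter-Glo luminescence, was normalized between DMSO and no-cell wells. The cells had been exposed to 8- or 11-point compound dilutions for 72 hr at 37 degree celsius.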
In the case of `COc1nccc(-c2c(-c3ccc(F)cc3)ncn2C2CCC(O)CC2)n1` (stereo not drawn), the Potency entry was “inactive”.
In the case of `CNc1nc(Nc2ccc(C(=O)N3CCOCC3)cc2OC)ncc1Cl`, the Potency entry is “inactive”.
Turning to `O=C1C(c2c(O)[nH]c3ccccc23)=Nc2ccccc21`, the Potency result was “inactive”.
With `COc1cc(Nc2nc3ccccc3nc2NS(=O)(=O)c2ccc(NC(=O)c3ccc(C)c(OC)c3)cc2)cc(OC)c1` the entry was “inactive”.
With `COc1ccc(-c2ccc3ncc4c(c3c2)n(-c2ccc(N3CCNCC3)c(C(F)(F)F)c2)c(=O)n4C)cn1` the figure was 0.0418 µM (active); with `NS(=O)(=O)c1cc(Cl)c(Cl)c(S(N)(=O)=O)c1`, “inactive”.
`CN1C(=O)C(Cc2c[nH]c3ccccc23)NC1=S` (stereo not drawn): the Potency entry was “inactive”.
Consider `CN1c2ccccc2C(=O)N2CCc3c([nH]c4ccccc34)C21` (stereo not drawn), for which the Potency entry is “inactive”.
`CC1CCN(c2cc(N3CCN(C)CC3)ccc2NC(=O)c2cc(C#N)c[nH]2)CC1`: the Potency entry was “inactive”.
For `CCOC(=O)[C@H](CCc1ccccc1)N[C@@H](C)C(=O)N1CCCC1C(=O)O` (stereo partly drawn), the Potency entry was “inactive”.
With `O=C(CO)N1CCC(c2[nH]nc(-c3ccc(Cl)cc3)c2-c2ccncn2)CC1`, the Potency result is “inactive”.
On to `Cc1ccccc1-n1c(Cn2nc(-c3cccc(O)c3)c3c(N)ncnc32)nc2cccc(C)c2c1=O`, for which the Potency was 10.5 µM (active).
On to `CC(C)(OCc1nn(Cc2ccccc2)c2ccccc12)C(=O)O`, for which the Potency result was “inactive”.
Turning to `Nc1ccc(-c2ccc3ncc4ccc(=O)n(-c5cccc(C(F)(F)F)c5)c4c3c2)cn1`, the Potency is 0.132 µM (active).
Consider `Cc1ccccc1C(C(=O)NC1CCCCC1)N(C(=O)CNc1ccc(C#N)cc1)c1cccc(F)c1` (stereo not drawn), for which the Potency entry was “inactive”.
With `O=c1cc(-c2ccc(O)c(O)c2)oc2cc(O)cc(O)c12`, the Potency entry was “inactive”.
Turning to `COc1nc(C)cnc1NS(=O)(=O)c1cccnc1-c1ccc(-c2nnco2)cc1`, the Potency entry was “inactive”.
`O=C(c1ccc(C(=O)N2CCC(N3CCCC3)CC2)c(Nc2ccccc2)c1)N1CCC(N2CCCC2)CC1`: the Potency entry is “inactive”.
For the compound `CC(C)CNc1ccnc(NCc2csc(-c3ccccc3)n2)n1`, the Potency is 16.6 µM (active).
Consider `Clc1ccc(C2(c3ccc(-c4cn[nH]c4)cc3)CCNCC2)cc1`, for which the Potency result is “inactive”.
As to `CC1=C(C(=O)Nc2cc3cn[nH]c3cc2F)C(c2ccc(C(F)(F)F)cc2)CC(=O)N1` (stereo not drawn), the Potency entry was “inactive”.
On to `CC(=O)N1CCN(c2ccc(OCc3nn(C)c(C)c3-c3cccc4c(CCCOc5cc(C)c(Cl)c(C)c5)c(C(=O)O)n(Cc5cccnc5)c34)cc2)CC1`, for which the Potency was 14.8 µM (active).
As for `c1ccc(CNc2nc(N3CCOc4ccccc43)nc3c2CCCC3)cc1`, the Potency result is “inactive”.
On to `Cn1c(=O)c(-c2c(Cl)cccc2Cl)cc2cnc(Nc3cccc(C(=O)O)c3)nc21`, for which the Potency entry was “inactive”.
In the case of `CCN1C[C@H](C)n2c(c(O)c3c(=O)n(Cc4ccc(F)c(Cl)c4)nc(C(=O)NC)c32)C1=O`, the Potency entry was “inactive”.
Take `COc1ccc(CCC(=O)Nc2nc3ccc(Cl)cc3s2)cc1OC`: the Potency result was “inactive”.
Consider `Cc1cc2c(cc1C1(c3ccc(C(=O)O)cn3)CC1)C(C)(C)CCC2(C)C`, for which the Potency entry is “inactive”.
Take `C[C@@]1(c2cc(-c3cncnc3)c(F)cc2F)CCSC(N)=N1`: the Potency entry is “inactive”.
Take `C[C@H](c1ccc(F)cc1CCCC(=O)O)N(c1cc(F)ccc1F)S(=O)(=O)c1ccc(Cl)cc1`: the Potency entry is “inactive”.
Regarding `COc1ccc(-c2cc(=O)c3c(O)cc(O[C@@H]4O[C@H](CO[C@@H]5O[C@@H](C)[C@H](O)[C@@H](O)[C@@H]5O)[C@@H](O)[C@H](O)[C@@H]4O)cc3o2)cc1O`, the Potency entry was “inactive”.
`COC(=O)N1CCN(Cc2cccc(NC(=O)Nc3ccc(C)nc3)c2F)CC1`: the Potency entry was “inactive”.
The same measure for `Cc1cnc(-c2cc(N3CCN(C(=O)CCS(C)(=O)=O)CC3)ncc2Cl)c(C)c1`: “inactive”; for `NC(=O)c1ccc(N(C(N)=O)c2c(F)cccc2F)nc1-c1ccc(F)cc1F`: “inactive”.
